Activity change, less the hit threshold data for 100 compounds are collected here from PubChem BioAssay AID1942 (Johns Hopkins Ion Channel Center, 2009).

The campaign covered roughly 2,400 compounds. About 580 (24%) were called active.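 The calls were made as follows: active = activity change at or above the mean plus 3 SD of buffer wells without dofetilide, per plate; inactive = the rest.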 Only a sample is shown.

For the assay, the target named is Potassium voltage-gated channel subfamily KQT member 2 (Rattus norvegicus) (UniProt O88943). The assay can be described thus: rat KCNQ2 channel activation by compounds alone, confirmation, counter-screen for hERG block protector project, cell-based, CHO, FluxOR thallium flux (AID 1942).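 Also: normalized value minus buffer-control mean plus three SD of buffer wells.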 As to conditions: CHO-KCNQ2 cells, FluxOR thallium flux fluorescence; at 10 µM; stronger effect = higher value. On the technique in general: Counterscreens check selectivity or assay interference.
Potassium voltage-gated channel subfamily KQT member 2 (Rattus norvegicus), sequence (O88943 whole entry, looked up): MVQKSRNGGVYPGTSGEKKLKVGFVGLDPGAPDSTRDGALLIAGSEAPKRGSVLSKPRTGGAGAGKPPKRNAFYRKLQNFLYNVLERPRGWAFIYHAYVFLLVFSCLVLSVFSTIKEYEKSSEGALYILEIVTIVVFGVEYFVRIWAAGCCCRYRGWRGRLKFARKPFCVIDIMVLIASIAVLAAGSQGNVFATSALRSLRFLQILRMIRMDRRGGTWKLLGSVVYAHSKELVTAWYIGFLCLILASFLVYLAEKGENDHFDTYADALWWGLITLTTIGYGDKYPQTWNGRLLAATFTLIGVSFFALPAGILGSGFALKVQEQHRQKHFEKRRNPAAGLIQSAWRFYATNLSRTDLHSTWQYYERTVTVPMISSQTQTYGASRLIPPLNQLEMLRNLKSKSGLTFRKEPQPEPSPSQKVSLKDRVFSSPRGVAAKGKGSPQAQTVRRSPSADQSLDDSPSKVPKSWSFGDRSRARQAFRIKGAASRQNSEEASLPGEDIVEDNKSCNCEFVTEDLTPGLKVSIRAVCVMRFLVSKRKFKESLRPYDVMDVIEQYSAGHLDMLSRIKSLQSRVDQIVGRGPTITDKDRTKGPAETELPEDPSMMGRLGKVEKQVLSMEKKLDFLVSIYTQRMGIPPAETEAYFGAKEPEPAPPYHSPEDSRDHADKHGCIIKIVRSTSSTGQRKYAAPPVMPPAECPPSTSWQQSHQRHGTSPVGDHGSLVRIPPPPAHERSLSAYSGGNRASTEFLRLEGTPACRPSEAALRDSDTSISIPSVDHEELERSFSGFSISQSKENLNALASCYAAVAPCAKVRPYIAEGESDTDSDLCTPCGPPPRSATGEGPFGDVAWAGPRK
For `COc1ccc2nc(N3CCCCC3)c(/C=C3\SC(=S)NC3=O)cc2c1`, the activity change, less the hit threshold was -17.9% (inactive). The same measure for `Cn1ncc2c(O/N=C(\N)c3ccc(C(F)(F)F)cc3)ncnc21`: -7.2% (inactive); for `CCCCc1c(C)[nH]c(C(=O)OCC)c1C`: -19.3% (inactive); for `COc1ccc(C(=O)CC(=O)C(=O)Nc2ccc(C)cc2Cl)cc1`: 10.2% (active). To `Cc1ccc(NC(=O)CN2C(=O)N/C(=C/c3ccccc3OCc3cccc(C(=O)O)c3)C2=O)cc1` belongs -18.7% (inactive); to `COc1ccccc1CC(=O)Nc1ccc(OC)c(OC)c1`, -12.4% (inactive). Regarding `Oc1ccc(/C=N/Nc2nccnc2Cl)c(O)c1`, the activity change, less the hit threshold was 6.2% (active).

For `S=C(NCc1ccccc1)NCc1ccccc1Cl`, the activity change, less the hit threshold is -23.7% (inactive). For the compound `COc1ccc(CCNC(=O)C2CCCN(S(C)(=O)=O)C2)cc1` (stereo not given), the activity change, less the hit threshold is -23.4% (inactive). As to `C=CCN(CC=C)C(=S)NC(=O)/C=C/c1ccc(OC)cc1`, the activity change, less the hit threshold was -0.6% (inactive). For `O=C(NC(=S)N1CCN(c2ccccc2)CC1)c1c(F)cccc1F`, the activity change, less the hit threshold was -2.6% (inactive). As to `COc1ccc(N(CC(=O)N2CCN(Cc3ccccc3)CC2)S(C)(=O)=O)cc1`, the activity change, less the hit threshold was -25.7% (inactive). Consider `COc1ccc(CS(=O)(=O)CC2(O)CCN(C(=O)c3cccc(C(F)(F)F)c3)CC2)cc1`, for which the activity change, less the hit threshold was -25.4% (inactive). As to `CC(C)(C)SCCNC(=O)CN1C(=O)c2ccccc2S1(=O)=O`, the activity change, less the hit threshold was -13.2% (inactive). As to `N#Cc1c(-c2ccco2)c2c([nH]c1=S)CCCC2`, the activity change, less the hit threshold was -16.2% (inactive). In the case of `CCSc1nnc(NC(=O)Cn2cnc3c2c(=O)n(C)c(=O)n3C)s1`, the activity change, less the hit threshold was -15.7% (inactive). The same measure for `O=C(CCC1CCCC1)NNC(=O)c1cccc(Cl)c1`: 11.7% (active); for `COC(=O)C1=NN(C(=O)c2cccc(Br)c2)C(O)(c2ccc(Cl)cc2)C1` (stereo not given): 134% (active). For the compound `Cc1ccc(C(=O)O)cc1-c1ccc(/C=C2\SC(=O)N(CC(=O)Nc3ccccc3)C2=O)o1`, the activity change, less the hit threshold is -22% (inactive).

For `C/C(=N\NC(=O)CSc1nc2ccccc2o1)c1ccc(O)cc1`, the activity change, less the hit threshold is -16.2% (inactive). Take `CCOc1ccc(C(C)NC(=S)NC2CCCCC2)cc1` (stereo not given): the activity change, less the hit threshold was 9.5% (active). Take `N#Cc1cccc(N=c2ssnc2Cl)c1`: the activity change, less the hit threshold was -15.2% (inactive). For the compound `O=C(O)COc1ccc(NC(=O)c2ccc3c(c2)C(=O)N(C2CCCCC2)C3=O)cc1`, the activity change, less the hit threshold was -6.7% (inactive). With `CCOC(=O)C1=C(O)/C(=C/c2ccc(OCC(=O)O)c(OC)c2)SC1=Nc1ccc(OCC)cc1`, the activity change, less the hit threshold is -27.2% (inactive). The same measure for `CC1Cc2ccccc2N1C(=S)NC(=O)c1ccco1` (stereo not given): -3.3% (inactive); for `O=C(COc1ccccc1)NC(=S)Nc1ccc2c(c1)Cc1ccccc1-2`: -19.3% (inactive). The same measure for `O=C(COc1nsnc1N1CCOCC1)Nc1ccc(Cl)cc1`: -17.5% (inactive). As to `CCc1nnc(NC(=O)c2cccc(C(=O)Nc3nnc(CC)s3)n2)s1`, the activity change, less the hit threshold is -22.2% (inactive). To `C=C(C)CSc1nnc2[nH]c(=O)cc(N)n12` belongs -18.3% (inactive). The same measure for `COC(=O)c1ccc(NC(=O)COC(=O)C2CC(=O)N(Cc3ccccc3)C2)cc1` (stereo not given): -26.7% (inactive). As to `O=[N+]([O-])c1cc(Cl)cc(/C=N/NC(=S)Nc2ccc(S(=O)(=O)N3CCOCC3)cc2)c1O`, the activity change, less the hit threshold was 29.8% (active). The same measure for `CNC(=O)CSc1nnc(-c2ccco2)n1-c1ccccc1`: -16.7% (inactive).

Consider `CCOC(=O)C1=C(C)NC(=O)NC1c1cccc(OC)c1OCc1ccccc1Cl` (stereo not given), for which the activity change, less the hit threshold was -15.6% (inactive).

As for `COc1ccc(OC)c(S(=O)(=O)Nc2ccc(O)c3ccccc23)c1`, the activity change, less the hit threshold is -22.3% (inactive).

As to `Cc1cc(NC(=O)/C(C#N)=C/c2ccco2)n(-c2ccccc2)n1`, the activity change, less the hit threshold is -20.2% (inactive). As to `Cc1ccc2oc3c(c(=O)c2c1)C(c1cccs1)N(CCCN(C)C)C3=O` (stereo not given), the activity change, less the hit threshold was 7.1% (active). For `CCc1ccc(/C=N/NC(=O)c2nnn(-c3nonc3N)c2C(C)C)cc1`, the activity change, less the hit threshold was -25.3% (inactive).

Regarding `O=c1c2ccccc2nc(-c2ccc(Cl)c(Cl)c2)n1O`, the activity change, less the hit threshold was 68.4% (active). To `C[n+]1ccccc1/C=C/c1ccc(C#N)cc1` belongs -12.2% (inactive). For the compound `C=CCN(CC=C)C(=S)NC(=O)c1ccc(-c2ccccc2)cc1`, the activity change, less the hit threshold was 21% (active). In the case of `Cc1cccc(NC(=S)N/N=C2\CC(C)(C)Oc3ccc(O)cc32)c1`, the activity change, less the hit threshold was -9.9% (inactive).

With `CC(/C=C1\SC(=S)N(NS(=O)(=O)c2ccccc2)C1=O)=C\c1ccccc1`, the activity change, less the hit threshold was 18.1% (active). Consider `CCCCCCC1CCC(C(=O)N2CCOCC2)CC1` (stereo not given), for which the activity change, less the hit threshold is 5.9% (active). Regarding `Cc1ccc(Nc2nc(-c3cccs3)cs2)nc1`, the activity change, less the hit threshold is -16.1% (inactive). As for `COC(=O)c1c(NC(=S)Nc2ccc(F)cc2[N+](=O)[O-])sc2c1CCCCC2`, the activity change, less the hit threshold is 1.5% (active). In the case of `COc1ccc(-c2cn3nc(SCC(=O)NC4CCCCC4)ccc3n2)cc1`, the activity change, less the hit threshold was -7.9% (inactive). `COc1ccc(C(=O)CC(=O)C(=O)Nc2ccccc2)cc1`: the activity change, less the hit threshold is 3.1% (active). For the compound `C/C(=N/NC(=O)c1sc(NS(=O)(=O)c2ccccc2)nc1C)c1sc(N)nc1C`, the activity change, less the hit threshold was -11.4% (inactive).

`Cc1ccc(O)c(C(=O)CC(=O)c2ccccc2Cl)c1`: the activity change, less the hit threshold was -13.5% (inactive). To `CCC1=C(OC(=O)N(CC)CC)N2C(=O)OC(=NCC3CC3)[C@]2(C)[C@H]2C1=CC[C@H]1C(=O)N(C)C(=O)[C@H]12` belongs -15.9% (inactive); to `CC(C)c1ccc(CNc2nc3nc4c(c(=O)n3[nH]2)CCC4)cc1`, 0.8% (active); to `O=C1c2ccccc2C(=O)N1c1cccnc1`, -14.6% (inactive). For the compound `Cc1ccc2c(Cl)cc(Cl)c(OCC(=O)NC3CCS(=O)(=O)C3)c2n1` (stereo not given), the activity change, less the hit threshold is -23.4% (inactive). For `O=C(CN1C(=O)c2cccc3cccc1c23)Nc1cccnc1`, the activity change, less the hit threshold is -28.6% (inactive).

As to `NS(=O)(=O)c1ccc(Sc2ccc3c(c2)CCC3)nc1`, the activity change, less the hit threshold is -2.7% (inactive). Consider `CCN1CCN(CC(=O)c2ccc(OC)cc2)CC1`, for which the activity change, less the hit threshold was -18.4% (inactive). Take `CC/C(=N\NC(=O)c1nnn(-c2nonc2N)c1-c1cccs1)c1ccccc1`: the activity change, less the hit threshold was -13.9% (inactive). For `O=[N+]([O-])c1ccc(S(=O)(=O)Nc2ccc(S(=O)(=O)N3CCCC3)cc2)cc1`, the activity change, less the hit threshold is -23.3% (inactive). Turning to `COc1ccc(N2CCN(C(=S)Nc3cccc(OC)c3)CC2)cc1`, the activity change, less the hit threshold is -8.3% (inactive). As to `O=C(N/C(=C/c1ccc2c(c1)OCO2)C(=O)N1CCOCC1)c1cccs1`, the activity change, less the hit threshold was -18.2% (inactive). Regarding `Cc1nn(C(=O)CNC(=O)c2ccccc2)c(C)c1C`, the activity change, less the hit threshold was 17.2% (active).

Consider `CCc1nnc(NC(=O)c2c(C)nn(-c3ccccc3)c2Cl)s1`, for which the activity change, less the hit threshold is -4.8% (inactive). Consider `C=CCN(CC=C)C(=S)NC(=O)Cc1cccc2ccccc12`, for which the activity change, less the hit threshold was 3.6% (active).

Turning to `Cn1c(O)c(N=Nc2nc(-c3ccccc3)cs2)c2ccccc21`, the activity change, less the hit threshold was 67.2% (active). Take `COc1ccccc1NC(=S)NC(=O)c1ccc(-c2ccc(Cl)cc2)o1`: the activity change, less the hit threshold was -6.4% (inactive).

Turning to `COc1ccc(C(=O)NCc2nnc(SCC(=O)NC3CCCCC3)n2C)cc1`, the activity change, less the hit threshold is -21.9% (inactive). Regarding `CCCCNC(=O)CC(NS(=O)(=O)c1ccc(C)cc1)c1ccco1` (stereo not given), the activity change, less the hit threshold was -14.3% (inactive). On to `COc1cc(/C=C2/C(=O)NN(c3ccccc3)C2=O)cc(Br)c1O`, for which the activity change, less the hit threshold is -17.5% (inactive). Turning to `CCc1nnc(NC(=O)CCC(=O)N2CCN(C3CCCCC3)CC2)s1`, the activity change, less the hit threshold is -21.4% (inactive).

On to `CCOc1nc(-c2ccccc2)ccc1-c1noc(COC)n1`, for which the activity change, less the hit threshold was -13.5% (inactive). For the compound `COc1ccc(NC(=O)C(=O)NNC(=O)c2cccs2)c(OC)c1`, the activity change, less the hit threshold is 30.8% (active). Regarding `N=C1S/C(=C\c2ccc(-c3cccc(Cl)c3)o2)C(=O)N1c1nccs1`, the activity change, less the hit threshold is -9.5% (inactive).

On to `CCOC(=O)c1n[nH]n2c1nc(=S)c1ccccc12`, for which the activity change, less the hit threshold is 49.6% (active). As to `ON/C=N/C(=S)Nc1ncc(C(F)(F)F)cc1Cl`, the activity change, less the hit threshold is 26.3% (active). On to `CCC1(c2ccccc2)NC(=S)N(c2ccc(C)cc2)N1` (stereo not given), for which the activity change, less the hit threshold is 102% (active).

For `CCOC(=O)c1sc(NC(=S)NC(=O)c2cccc(OC)c2)nc1C`, the activity change, less the hit threshold was 4.7% (active). With `Cc1ccc(C)c(OCc2cc(C(=O)N3CCNC(=O)C3)no2)c1`, the activity change, less the hit threshold was -16% (inactive). Regarding `COc1ccc(NC(=S)NC(NC(=O)c2cccc3ccccc23)C(Cl)(Cl)Cl)c([N+](=O)[O-])c1` (stereo not given), the activity change, less the hit threshold was -21.8% (inactive). In the case of `O=C(c1cc2c(s1)-c1ccccc1OC2)N1CCCC1`, the activity change, less the hit threshold was -12.6% (inactive). To `COc1ccc([N+](=O)[O-])cc1N(CC(=O)NCc1ccco1)S(C)(=O)=O` belongs -12.1% (inactive); to `CCCCc1c(O)nc(SCC(=O)N2CCOCC2)[nH]c1=O`, -9.9% (inactive).

With `Cc1ccc(-c2csc3nc[nH]c(=S)c23)cc1C`, the activity change, less the hit threshold was 2.5% (active). Turning to `O=C(Nc1ccccc1C(=O)O)c1ccc(NC(=O)C2CC2)cc1`, the activity change, less the hit threshold was -20.5% (inactive). To `Cc1csc(NC(=O)c2cc3c(s2)CCCC3)n1` belongs 17.9% (active); to `Cc1ccc(-n2c(C)cc(C(=O)CN3CCOCC3)c2C)cc1`, -12.8% (inactive); to `CCOC(=O)C1=NN(C(=O)c2ccc(OC)cc2)C(O)(c2ccc(Cl)cc2)C1` (stereo not given), 71.1% (active).

As to `CC(C)NC(=S)NNc1nc2ccccc2s1`, the activity change, less the hit threshold was -19.4% (inactive).

With `CNC(=O)CSc1nnc(-c2ccco2)n1-c1ccc(C)cc1`, the activity change, less the hit threshold is -16.3% (inactive). On to `O=C(NC(=S)Nc1cccc(Cl)c1)c1cncc(Br)c1`, for which the activity change, less the hit threshold was -16.1% (inactive).

Regarding `O=C(COC(=O)C1C2CC3OC(=O)C1C3C2)Nc1ccc(Cl)cc1` (stereo not given), the activity change, less the hit threshold is -17.9% (inactive). To `O=C(Nc1ncc(Cc2ccc(C(F)(F)F)cc2)s1)c1ccc(-c2cccc([N+](=O)[O-])c2)o1` belongs -12.3% (inactive); to `COc1ccccc1C(=O)NNC(=O)C(=O)Nc1cccc(Cl)c1C`, 131% (active). Regarding `COc1ccc(S(=O)(=O)N2CCCC(C(=O)Nc3ccc(OC)c(OC)c3)C2)cc1` (stereo not given), the activity change, less the hit threshold is -17.4% (inactive). As to `CCCCC(CC)CNC(=O)Cn1c(=S)[nH]c2ncccc2c1=O` (stereo not given), the activity change, less the hit threshold was -9.7% (inactive).

With `Cc1cnc(NC(=O)CN2CCN(c3ccccc3F)CC2)s1`, the activity change, less the hit threshold was -16.9% (inactive). Consider `COc1ccc(C(=O)CC(=O)C(=O)Nc2ccccc2C(F)(F)F)cc1`, for which the activity change, less the hit threshold was 7.4% (active). As to `O=C(NC1CCCCC1)c1ccc(COCC(F)(F)F)o1`, the activity change, less the hit threshold was -5% (inactive). Consider `Cc1cccc(/C=N/Nc2ccc3ccccc3n2)c1`, for which the activity change, less the hit threshold was -14.1% (inactive).

As to `CC1CC(OCC(O)C[N+]2(C)CCOCC2)CC(C)(C)C1` (stereo not given), the activity change, less the hit threshold is -21.6% (inactive).

Take `COc1ccccc1NC(=O)Cc1nnc(SCC(=O)Nc2nccs2)n1C`: the activity change, less the hit threshold is -13.3% (inactive).
